Read-out in experiment [1]: UDP glucuronosyltransferase (UGT1A6), UGT1A6 (gene 54578)
The experiment in a line: LTEA_HepaRG_UGT1A6: Life Technologies and Expression Analysis (LTEA) Assay for UDP glucuronosyltransferase (UGT1A6) using HepaRG (AID 2283539; active = hit-call score of the fitted dose curve at least 0.9, where 1 is the maximum; inactive = score below 0.9). Conditions: mRNA level, 48 h; actives raise or lower the signal. Put shortly: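 Measures mRNA change in HepaRG hepatic cells exposed 48 h to chemicals (eight-point, maximum 100 uM, 0.5% DMSO vehicle) in serum-free induction medium. Expression normalized to endogenous controls; DMSO served as negative control and baseline.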

Read-out in experiment [2]: X-box binding protein 1 (XBP1), XBP1 (gene 7494)
As to the kind of experiment: LTEA_HepaRG_XBP1: Life Technologies and Expression Analysis (LTEA) Assay for X-box binding protein 1 (XBP1) using HepaRG (AID 2283540; active = hit-call score of the fitted dose curve at least 0.9, where 1 is the maximum; inactive = score below 0.9). To be noted: mRNA level, 48 h; actives raise or lower the signal. In a few lines: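 Eight concentrations (half-log, highest 100 uM, 0.5% DMSO) tested in duplicate on HepaRG cells over 48 h in serum-free induction medium; qRT-PCR of XBP1 normalised to ACTB, GAPDH, POLR2A.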

A short description of experiment [3]: ATG_XTT_Cytotoxicity: Cytotoxicity Assessment in the Attagene TRANS-FACTORIAL HepG2 Assay (AID 2283584). Put shortly:
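24 h chemical exposure of reporter-transfected HepG2; XTT signal loss vs DMSO indicates cytotoxicity.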

The nature of experiment [4]: TOX21_p53_BLA_p2_viability: Viability Assessment in the Tox21 HCT-116 p53 Agonism Beta-lactamase Assay, Phase 2 (AID 2283591).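 Also: compound exposure lasted 16 h at 37 °C; actives lower the ATP signal meaning cytotoxicity.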 In a few lines: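 Cytotoxicity readout: CellTiter-Glo ATP luminescence, 30 min at room temperature, after the beta-lactamase read. Cells were HCT116 exposed 16 h at 37C to compounds pin-transferred at 217-fold dilution from DMSO stocks.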
The target in experiment [5] is Cellular tumor antigen p53 (Homo sapiens) (UniProt P04637). The experiment in a line: TOX21_p53_BLA_p2_ratio: Tox21 HCT-116 p53 Agonism Beta-lactamase Assay, Ratio, Phase 2 (AID 2283592). Put shortly: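 DMSO-normalized, positive-direction endpoint derived from the 460 nm/530 nm FRET ratio in HCT116 p53 beta-lactamase reporter cells exposed 16 h at 37C and loaded with CCF4-AM for 2 h.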
Sequence of Cellular tumor antigen p53 (Homo sapiens) (P04637 whole entry, looked up): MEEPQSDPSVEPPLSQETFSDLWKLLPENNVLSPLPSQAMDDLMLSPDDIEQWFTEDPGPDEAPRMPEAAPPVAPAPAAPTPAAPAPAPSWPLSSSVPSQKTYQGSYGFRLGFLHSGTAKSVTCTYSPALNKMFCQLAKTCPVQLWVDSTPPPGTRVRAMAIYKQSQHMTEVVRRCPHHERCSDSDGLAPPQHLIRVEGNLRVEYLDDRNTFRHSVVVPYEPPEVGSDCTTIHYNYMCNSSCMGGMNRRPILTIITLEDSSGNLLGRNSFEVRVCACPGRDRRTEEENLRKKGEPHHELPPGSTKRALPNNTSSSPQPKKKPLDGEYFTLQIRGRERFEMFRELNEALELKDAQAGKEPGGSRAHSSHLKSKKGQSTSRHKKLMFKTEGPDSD

The nature of experiment [6]: TOX21_p53_BLA_p3_viability: Viability Assessment in the Tox21 HCT-116 p53 Agonism Beta-lactamase Assay, Phase 3 (AID 2283593).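 Also: cells exposed to compound for 16 h before reading.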 Put shortly: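 Cellular ATP was quantified by CellTiter-Glo luminescence, read after 30 min at room temperature. Beforehand, HCT116 cells (4000/well) received compound 5 h post-seeding, 217-fold diluted from DMSO, then incubated 16 h at 37C.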

Experiment [7] concerns the target Cellular tumor antigen p53 (Homo sapiens) (UniProt P04637). As to the kind of experiment: TOX21_p53_BLA_p3_ratio: Tox21 HCT-116 p53 Agonism Beta-lactamase Assay, Ratio, Phase 3 (AID 2283596). In a few lines:
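Cells were seeded at 4000/well, rested 5 h at 37C, then dosed with DMSO compound solutions (217-fold dilution) for 16 h. CCF4-AM substrate was loaded for 2 h at room temperature, and the 460/530 nm emission ratio was fitted for gain of signal versus DMSO.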

Experiment [8] can be described thus: TOX21_p53_BLA_p4_viability: Viability Assessment in the Tox21 HCT-116 p53 Agonism Beta-lactamase Assay, Phase 4 (AID 2283597).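 Also: hits lower the luminescence signal meaning cytotoxicity.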 In a few lines:
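In this multiplexed secondary endpoint, HCT116 cells (4000 per well, compound at 5 h, 16 h treatment) received CellTiter-Glo after the beta-lactamase read. Luminescence after 30 min RT reflects ATP, and falling signal marks cytotoxicity.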

The target in experiment [9] is Cellular tumor antigen p53 (Homo sapiens) (UniProt P04637). The experiment in a line: TOX21_p53_BLA_p5_ratio: Tox21 HCT-116 p53 Agonism Beta-lactamase Assay, Ratio, Phase 5 (AID 2283599). In a few lines:
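Beta-lactamase reporter ratio (blue 460 nm over green 530 nm, 405 nm excitation) after 2 h CCF4-AM loading, in HCT-116 cells exposed 16 h at 37 C to compounds pinned at 217-fold dilution. Increases relative to DMSO baseline scored.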

The nature of experiment [10]: TOX21_p53_BLA_p5_viability: Viability Assessment in the Tox21 HCT-116 p53 Agonism Beta-lactamase Assay, Phase 5 (AID 2283600). Put shortly: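 Here cell health was gauged by ATP levels in wells holding 4000 cells, each treated 16 h with DMSO-delivered compounds at 217-fold dilution; reduced luminescence marked toxicity.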
In experiment [11] the target is Cellular tumor antigen p53 (Homo sapiens) (UniProt P04637). As to the kind of experiment: TOX21_p53_BLA_p4_ratio: Tox21 HCT-116 p53 Agonism Beta-lactamase Assay, Ratio, Phase 4 (AID 2283601). Put shortly: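 Signal is the blue/green (460nm/530nm) ratio of cleaved versus uncleaved CCF4-AM substrate, read after 2 h substrate loading. Cells were HCT116 carrying the p53-responsive beta-lactamase reporter, dosed 16 h at 37C, 5% CO2; CellTiter-Glo measured in parallel.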

The nature of experiment [12]: Tanguay_ZF_120hpf_MORT_legacy: (Legacy) Oregon State University Tanguay Lab 120 Hour Post-fertilization zebrafish Assay for Mortality (AID 2283633). Put shortly:
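Single dechorionated Tropical 5D embryos were held with test chemical (0.64% DMSO final) from 6 to 120 hpf at 28C under foil. Deaths at 24 or 120 hpf were recorded as binary calls, analysed for increase over DMSO controls.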

Experiment [13] in a line: Tanguay_ZF_120hpf_YSE_legacy: (Legacy) Oregon State University Tanguay Lab 120 Hour Post-fertilization zebrafish Assay for Yolk Sac Edema (AID 2283634). Put shortly:
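Single dechorionated embryos were held in sealed plates at 28C with test chemical (0.64% DMSO final) from 6 hpf until 120 hpf. Edema of the yolk sac was then recorded as a binary endpoint; non-mortality endpoints were skipped for dead embryos.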

Experiment [14] in a line: Tanguay_ZF_120hpf_AXIS_legacy: (Legacy) Oregon State University Tanguay Lab 120 Hour Post-fertilization zebrafish Assay for Body Axis Malformation (AID 2283635). Put shortly: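 Each dechorionated embryo was exposed alone from 6 hpf, with DMSO at 0.64% (vol/vol) and trimethyltin chloride 5 uM as positive control. Axis malformation was recorded at 120 hpf unless the embryo had died.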

A short description of experiment [15]: Tanguay_ZF_120hpf_EYE_legacy: (Legacy) Oregon State University Tanguay Lab 120 Hour Post-fertilization zebrafish Assay for Eye Malformation (AID 2283636).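 Also: binary presence or absence of eye malformation scored by brightfield in 120 hpf larvae.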 In a few lines: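 Binary brightfield scoring of eye defects at 120 hpf after static exposure from 6 hpf of single pronase-dechorionated wild-type embryos (28C, 0.64% DMSO). Non-mortality endpoints omitted where embryos died; fit vs DMSO.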

The nature of experiment [16]: Tanguay_ZF_120hpf_SNOU_legacy: (Legacy) Oregon State University Tanguay Lab 120 Hour Post-fertilization zebrafish Assay for Snout Malformation (AID 2283637). In a few lines: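 Binary snout-malformation call at 120 hpf in wild-type 5D embryos, chorion removed by pronase, under static exposure from 6 hpf at 28C (0.64% DMSO). Embryos dying by 24 or 120 hpf excluded.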

Experiment [17] is described as follows: Tanguay_ZF_120hpf_JAW_legacy: (Legacy) Oregon State University Tanguay Lab 120 Hour Post-fertilization zebrafish Assay for Jaw Malformation (AID 2283638). Put shortly:
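Wild-type 5D embryos, chorion removed at 4 hpf, dosed singly from 6 hpf; 28C static, sealed, foil-covered, to 120 hpf. Endpoint: jaw defect yes/no (brightfield); mortality excludes scoring.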

A short description of experiment [18]: Tanguay_ZF_120hpf_PE_legacy: (Legacy) Oregon State University Tanguay Lab 120 Hour Post-fertilization zebrafish Assay for Pericardial Edema (AID 2283640). Put shortly: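 Zebrafish larvae are exposed from early development to 120 hpf at 28C, with 0.64% DMSO final. Each surviving larva receives a yes/no pericardial edema call by brightfield imaging, analysed relative to the DMSO baseline.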

Experiment [19] is described as follows: LTEA_HepaRG_LDH_cytotoxicity: Cytotoxicity Assessment in the Life Technologies and Expression Analysis (LTEA) Assay (AID 2283563).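 As to AC50: LDH activity released into spent culture medium as a marker of cell death.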 In a few lines:
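Spent-medium LDH after 48 h chemical exposure of HepaRG cells in serum-free induction medium; eight concentrations, half-log dilutions from 100 uM, duplicate wells, fitted upward relative to 0.5% DMSO.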

Experiment [20] can be described thus: Tanguay_ZF_120hpf_OTIC_legacy: (Legacy) Oregon State University Tanguay Lab 120 Hour Post-fertilization zebrafish Assay for Otic Vesicle Malformation (AID 2283639). In a few lines:
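Statically exposed wild-type 5D zebrafish embryos, kept sealed and dark at 28C through 120 hours post fertilization, were examined by brightfield microscopy for otic vesicle defects. Responses were recorded as present or absent and analysed relative to DMSO.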

Molecules are shown by their SMILES. Inconclusive results are not listed. Some compounds were tested as several samples or in several runs, with calls that do not always agree. Active and inactive are the calls of the source. The calls were made as follows, unless noted: active = hit-call score of the fitted dose curve at least 0.9, where 1 is the maximum; inconclusive = response in the unintended direction; inactive = score below 0.9.

By AC50 is commonly meant the midpoint of the concentration-response curve, whichever way the signal moves.

For the compound `Cc1c(C(=O)O)c(O)cc2c1C(=O)c1c(O)c([C@@H]3O[C@H](CO)[C@@H](O)[C@H](O)[C@H]3O)c(O)c(O)c1C2=O`, the result in experiment [1], in experiment [2], in experiment [3], in experiment [4], in experiment [5] and in [6] was inactive. In addition, the outcome in experiment [7], in [8], in experiment [9], in experiment [10], in [11] and in experiment [12] was inactive. In addition, the compound was called inactive in experiment [13], in [14], in [15], in [16], in experiment [17] and in experiment [18].

For `O=c1c(O)c(-c2ccc(O)c(O)c2)oc2cc(O)cc(O)c12`, the outcome in experiment [1], in [2], in experiment [19], in experiment [4], in experiment [6] and in experiment [8] was inactive. Besides, the result in experiment [10], in experiment [12], in [13], in experiment [14], in [16] and in experiment [17] was inactive. For the same compound, the outcome in experiment [20] and in [18] was inactive. Moreover, the AC50 is 20.2 µM (active) [middle of 4 runs] in experiment [5], 34.7 µM (active) in [8], 44.4 µM (active) [middle of 4 runs] in [9] and 22.8 µM (active) [middle of 4 runs] in experiment [11].

`COc1ccc(S(=O)(=O)N2C(=O)[C@@](c3ccccc3OC)(N3C[C@H](O)C[C@H]3C(=O)N(C)C)c3cc(Cl)ccc32)c(OC)c1`: the AC50 was 79 µM (active) in experiment [1]; 79.5 µM (active) in experiment [19]; 86.3 µM (active) in experiment [4]; 74.9 µM (active) in [5]; 67.7 µM (active) in experiment [8]; 75 µM (active) in experiment [9]. Further, the AC50 was 77.4 µM (active) in experiment [10] and 86.6 µM (active) in [11]. Moreover, the compound was classed as inactive in [2], in [7], in experiment [12], in experiment [13], in experiment [14] and in experiment [15]. Besides, the result in experiment [16], in [17] and in experiment [18] was inactive.

The values above are taken from PubChem BioAssay (EPA / NIEHS).
